Test results published in ChEMBL document CHEMBL4513216, “Probing the Open Global Health Chemical Diversity Library for Multistage-Active Starting Points for Next-Generation Antimalarials” (ACS Infect Dis, 2020).
In all, about 69,000 compounds went through this assay and about 8,600 (12%) showed an effect of 50% or more. This excerpt belongs to a sample that is enriched for strong results.

These compounds were tested on Plasmodium berghei (assay: Screen against P. berghei liver stage (PbLuc), transformed with Luciferase, at 10uM). Conditions: tested at 10 uM.
Type: functional, HepG2

| Structure (SMILES) | INHIBITION |
| --- | --- |
| COc1cc(C)c2c(c1C)C[C@@H](C(C)C(=O)O)CC2 (stereo not given in full) | 10.1% |
| CC(C(=O)N1CCCN(Cc2ccc(C#N)cc2)CC1)n1cccn1 (stereo not given) | 19.583% |
| OCC(O)CSCc1cc(Cl)ccc1Cl (stereo not given) | 5.41% |
| CCc1ncnc2c1CCN(C(=O)c1ccncc1F)CC2 | -49.3% |
| O=C(O)[C@@H]1CCCN1c1nccc(Nc2ccccc2)n1 | 0.618% |
| CCN1CCOC(CNCc2ccc(C)s2)C1 (stereo not given) | 73.6% |
| O=C(c1ccc[nH]1)N1Cc2nccn2CC(COc2cccnc2)C1 (stereo not given) | 3.58% |
| O=C(c1ccc[nH]1)N1C[C@H](OCc2ccccn2)[C@H]2COC[C@H]21 | 64.8% |
| CCN1CCOC(CNCc2c(Cl)nc3ccccn23)C1 (stereo not given) | -13.6% |
| COC(=O)CCC(=O)N(Cc1ccc2cc[nH]c2c1)C1CC1 | -8.8% |
| CCOc1cc(C)nc(N2CCN(C(=O)c3ccncc3)CC2)n1 | 33.8% |
| CCc1nc(CN(C)CC(N)=O)cs1 | 31.8% |
| CN(C)C(=O)CO[C@H]1CN(Cc2cccc(C#N)c2)[C@@H]2COC[C@H]12 | 7.31% |
| COc1cc(C(=O)N2CCCC(c3cc(C)[nH]n3)C2)ccc1C (stereo not given) | 24% |
| CCCOCC(=O)N1CCc2c(cccc2S(=O)(=O)N2CCOCC2)C1 | 26.7% |
| Cc1cccc(C(=O)Nc2ccc(OC3CCN(C)CC3)cc2)c1 | 63.5% |
| CCCn1cc(CN2CCC(c3[nH]ncc3S(C)(=O)=O)C2)cn1 (stereo not given) | 45.6% |
| CCCc1nc(N(C)Cc2ccco2)c2c(n1)c(C)nn2CC | -6.42% |
| COC1COC2(CCN(C(=O)c3ccccc3F)CC2)C1 (stereo not given) | 62.9% |
| CCOCC1CN(C(=O)c2ccoc2)Cc2cnn(C)c21 (stereo not given) | 15.6% |
| CCCc1ccc(N2CCN(Cc3nc4ccccc4n3C)CC2)cc1 | 25.8% |
| CN(C)C(=O)C1CCCN(C(=O)c2ccccc2-n2cc(CN)cn2)C1 (stereo not given) | 50.8% |

| Structure (SMILES) | INHIBITION |
| --- | --- |
| c1cc(CO[C@H]2CC[C@H]3[C@H]2OCCN3Cc2nccs2)ccn1 | 84.7% |
| CC(C)(C)NC(=O)c1ccn(COc2c(Cl)cccc2Cl)n1 | 20.9% |
| CC(C)(C)c1coc([C@@H]2COCCN2Cc2ncc[nH]2)n1 | 20.9% |
| Cn1cc(-c2ncc(C(=O)NCCCn3ccccc3=O)s2)cn1 | 44.9% |
| Cn1ccnc1CN1CCC2(CC1)CN(Cc1cccnc1)C(=O)CO2 | 57.4% |
| CCCNC(=O)NC(=O)CNC(C)(C)c1ccc2c(c1)OCCO2 | -4.94% |
| Cc1nc(C)n(Cc2cccc(NC3CCN(C)C3=O)c2)n1 (stereo not given) | -41.6% |
| CNS(=O)(=O)c1ccc(CN(C)Cc2nc3ccc(F)cc3[nH]2)cc1 | 29% |
| COc1ncc(CN2CCC3(CCNC(=O)CC3)CC2)cn1 | 39.5% |
| Cc1cc(C(=O)N2CCCC(c3nc(C)no3)C2)on1 (stereo not given) | 20% |
| CC(C)OCCC(=O)NCCC(=O)N1CCN(c2ccccn2)CC1 | 14.2% |
| CC(C)c1nnc2n1CCN(C(=O)CN(C)Cc1ccccc1)C2 | 12.7% |
| Cc1ccc(NC2CCN(C(=O)Cn3nc(C)cc3C)CC2)nn1 | 3.81% |
| CCc1ncc(C(=O)N2CC(N3CCCCC3)C2)cn1 | 13.9% |
| CCc1nc(CNCC2CCCN2c2cccnn2)cs1 (stereo not given) | 5.8% |
| COc1ncc(CN2CCCC(c3[nH]ncc3S(C)(=O)=O)C2)cn1 (stereo not given) | 7.05% |
| COC(=O)NCCCn1ccnc1-c1ccccc1 | -17.4% |
| Cc1c(C(=O)N2CCN(c3ccccn3)CC2)n(C)c2ccc(Cl)cc12 | 34% |
| CCOC(=O)CN1CCC(NC(=O)OC(C)(C)C)CC1 | 32.3% |
| Cc1ccc(C(=O)N2CCC(n3cc(CO)nn3)CC2)cn1 | 55.9% |
| COc1cc(CN2CC(=O)N(c3ccc(C)cc3)CC2C)cc(OC)c1 (stereo not given) | 46.6% |
| CCN1CCN(C(=O)Cn2ncc3c2c(C)nn3C(C)C)CC1 | 15.9% |

| Structure (SMILES) | INHIBITION |
| --- | --- |
| CN(Cc1cc(C(C)(C)C)n[nH]1)C(=O)CCC(=O)NC1CCCC1 | 32.1% |
| CC(Cc1ccco1)NC(=O)Nc1cnn(CC(N)=O)c1 (stereo not given) | 0.0932% |
| Cc1ccccc1CNC(=O)c1ccccc1-n1cc(CN)cn1 | 20.8% |
| CC(O)(CN1CCC(O)CC1)c1cccc(C(F)(F)F)c1 (stereo not given) | -37.7% |
| Cc1cccc(N2CC[C@@H]3CN(C(=O)c4ccco4)CCO[C@@H]3C2)n1 | 49.5% |
| CC(C)CC(=O)NCC(O)c1c(F)cccc1F (stereo not given) | 21.8% |
| Cc1ccc(CN2CCCC3(CCCC(=O)N3)C2)s1 (stereo not given) | 21.1% |
| O=S(=O)(NCC1CCN(c2cnccn2)CC1)c1ccc(F)c(Cl)c1 | -54.5% |
| CCCOc1ccc(C2SCC(=O)Nc3c2c(=O)[nH]n3C(C)C)cc1 (stereo not given) | 15.1% |
| CS(=O)(=O)N1CCCC(c2cccc(-c3ccccc3F)n2)C1 (stereo not given) | 12.675% |
| Cc1[nH]nc(CCC(=O)N2C[C@@H]3CC[C@H]2CN(C(=O)N(C)C)C3)c1C | 45.4% |
| COc1ccccc1N1CCN(C(=O)NC(C)c2nncn2C)CC1 (stereo not given) | 9.14% |
| CCN1C(=O)CCC12CCN(S(=O)(=O)c1ccccc1)CC2 | -2.35% |
| COCCN1C[C@@H](C)[C@@]2(COCCN(C(=O)c3cccc(C)n3)C2)C1 | -10.5% |
| Cc1cccc2ncn(C(C)Cn3cccn3)c(=O)c12 (stereo not given) | 31.7% |
| CSc1ccc(C(=O)C2CCCN(C(=O)CCCn3cncn3)C2)cc1 (stereo not given) | 22.2% |
| CC(=O)N(Cc1noc(C)n1)C1CCN(Cc2ncc(C(C)C)o2)C1 (stereo not given) | 11.6% |
| CN(Cc1cccs1)C(=O)CN1CCOC(Cn2cncn2)C1 (stereo not given) | 62.6% |
| Cc1ccc(C(=O)N2CCc3c(CNS(C)(=O)=O)cncc3C2)o1 | -3.83% |
| Cn1cc(CN2CCCC3(CCN(Cc4ccncc4)C3=O)C2)cn1 (stereo not given) | 43.1% |
| CC(C)CC(=O)NCc1cccc(OCCN(C)C2CCOCC2)c1 | 71.3% |
| Cc1cc(NC(=O)CN2CCCC2c2noc(C(C)C)n2)no1 (stereo not given) | 50.3% |

| Structure (SMILES) | INHIBITION |
| --- | --- |
| O=C(c1ccnn1COc1ccc(Cl)cc1)N1CCOCC1 | 50.8% |
| O=C(c1cc[nH]n1)N1CCOCC2(C1)CN(c1ccccc1)C(=O)CO2 (stereo not given) | -14.2% |
| CCc1oc(C(=O)NC(C)c2ncn[nH]2)cc1CN1CCCC1 (stereo not given) | 7.24% |
| Nc1ccncc1-n1cc(CCO)cn1 | 33.3% |
| Cc1nc2[nH]cnc(NCCCN3CCOCC3)c-2n1 | 5.03% |
| CC(O)c1cn(Cc2ccc(Cl)cc2Cl)nn1 (stereo not given) | 7.92% |
| CCc1ccc2nc(NCCCN(CCO)CCO)cc(C)c2c1 | 42% |
| COc1ccccc1OC1CCN(C(=O)c2cnc(C)s2)CC1 | 12.7% |
| COc1ccc(C(=O)NC2CCN(c3ncccn3)CC2)cc1F | 46.1% |
| OC(COc1ccc(F)cc1)CN1CCC(Cn2cccn2)CC1 (stereo not given) | 22.9% |
| O=C(NCC1(N2CCOCC2)CCSC1)Nc1ccc(F)cc1 (stereo not given) | 23.5% |
| Cc1cc(N[C@H]2CCCN(Cc3ccccc3)C2)n2nc(C)cc2n1 | 63.7% |
| CCN(Cc1cccc2c1OCO2)C(=O)Nc1cn[nH]c1 | -16% |
| Cc1ccc(C)c(-c2[nH]c3ccccc3c2C(=O)O)c1 | 13.5% |
| O=C(c1ccccn1)N1C[C@H]2CCC[C@@]2(COCC2CCOCC2)C1 | 45.1% |
| Cc1ccc(CN2CCCC3(CCC(=O)N3)CC2)s1 (stereo not given) | -19.6% |
| CCc1ncc(CN2CCOC(Cc3cccc(F)c3)C2)cn1 (stereo not given) | 56.1% |
| Cc1nc(CN2CCCC(N(C)Cc3nccn3C)C2)no1 (stereo not given) | 13.3% |
| CC(=O)N1C[C@H](NC(=O)c2cscn2)[C@@H]2OCCC[C@@H]21 | 42.6% |
| CCN1CCC(c2nc3ccc(NC4CCC4)cn3n2)CC1 | 46.6% |
| COCC(=O)N1CCCC(c2nc(N(C)C)ncc2-c2ccccc2)C1 (stereo not given) | 42.5% |
| O=C(CC1CCc2ccccc21)N1CCC(O)(c2cccnc2)CC1 (stereo not given) | 6.83% |

| Structure (SMILES) | INHIBITION |
| --- | --- |
| CC(c1ccncc1)N(CCN(C)C)C(=O)Nc1ccc(Cl)cc1 (stereo not given) | 8.49% |
| NC(=O)C1CCCN1Cc1cccc(NC(=O)c2cc(Cl)cc(Cl)c2)c1 (stereo not given) | 68.8% |
| CC(O)(CNC(=O)c1cccnc1-n1cccn1)c1ccco1 (stereo not given) | 7.39% |
| O=C(Nc1cccnc1)C1=Cc2ccccc2OC1 | -25% |
| CC(C)N1CCC(Nc2ccn(CCC#N)n2)C1=O (stereo not given) | 63.3% |
| Cc1cc(Br)cnc1N(C)CC1CCOC1 (stereo not given) | 23.6% |
| c1cc(CN2CCC3(CC2)COC(COCC2CC2)C3)cs1 (stereo not given) | 19.8% |
| CC(C)(C)CN1CC(O)CN(C(=O)c2cccc(C(F)(F)F)c2)CC1=O (stereo not given) | 60.8% |
| CC(=O)N1CCC2(CC1)COCCN2Cc1ccc(F)cc1 | 34.7% |
| CC(C)c1nc(CN(C)Cc2ccc(O)c(C(=O)O)c2)cs1 | -14.1% |
| Cc1ncsc1CN1C[C@@H](OCC(=O)N(C)C)[C@H]2OCCC[C@H]21 | -31.3% |
| CC(C)(C)n1ncc2c(=O)n(CC(=O)NCc3ccccc3)cnc21 | 84.3% |
| CC(NC(=O)CCn1cccn1)c1cn(-c2ccccc2)nn1 (stereo not given) | -15.5% |
| CNC(=O)C1CCN(Cc2nc(-c3ccc(SC)cc3)oc2C)C1 (stereo not given) | -2.5% |
| O=C1CC[C@H]2[C@H](CCN2c2ncccn2)N1c1ccccc1 | 55.4% |
| COc1ccc(C)cc1CCNS(=O)(=O)c1ccc2c(c1)CCC(=O)N2 | 56.3% |
| O=C(Cc1cccs1)N1CC[C@H]2[C@H]1CCN2Cc1cccnc1 | -25.8% |
| COc1ccccc1[C@@H]1CN(Cc2csc(C(C)=O)c2)C[C@H]1C(=O)O | -82.7% |
| CCc1ccccc1OCCN(C)C(=O)CCN1CCCCO1 | 69.3% |
| c1cnc(N2CCO[C@H]3CN(Cc4cc[nH]n4)C[C@H]32)cn1 | -15.3% |
| O=c1[nH]nc(-c2cccs2)c2sc(N3CCOCC3)nc12 | -29.5% |
| CCN(Cc1ccncc1)C1CCCN(Cc2ccc(F)cc2OC)C1 (stereo not given) | 25.5% |
